Consider eight compounds from PubChem BioAssay (NCATS).

For experiment [1] the following is noted: Ebola virus entry assay, green fluorescence channel.
The conditions of experiment [2]: Ebola virus entry assay, blue channel fluorescence.
For experiment [3] the following is noted: Ebola virus entry assay, ratio channel.
The conditions of experiment [4]: Ebola virus entry assay, green channel fluorescence.
The conditions of experiment [5]: Ebola virus entry assay, reporter ratio channel; Channel type: primary.
The conditions of experiment [6]: Ebola virus entry assay, blue channel (ratio component).

Unmarked numbers belong to inactive results. For part of these data: Measured potencies and affinities stand elsewhere. Active and inactive are the calls of the source. No rule for the calls is given here.
For efficacy in this document: 0% is about no effect.

For the compound `CC1(C)CCC(C)(C)c2cc(NC(=O)c3ccc(C(=O)O)cc3)ccc21`, the efficacy in experiment [1] was 21.8%. Further, the outcome in experiment [2], in experiment [3], in experiment [4], in experiment [5] and in experiment [6] was inactive.
As a reminder, the AC50 is the midpoint of the concentration-response curve, whichever way the signal moves. As for `Cn1cc(C(=O)[C@@H]2CCc3nc[nH]c3C2)c2ccccc21`, the efficacy in experiment [1] is 15.9%. Moreover, the compound was classed as inactive in experiment [2], in experiment [3], in experiment [4] and in experiment [6]. The AC50 in experiment [5] is 39.8 µM (active).
On to `O=C(O)[C@H](O)[C@@H](O)[C@H](O[C@@H]1O[C@H](CO)[C@H](O)[C@H](O)[C@H]1O)[C@H](O)CO`, for which the efficacy in experiment [1] was 24.3%. The result in experiment [2], in experiment [3], in experiment [4], in experiment [5] and in experiment [6] was inactive.
Consider `CCCCCCCC/C=C\CCCCCCCCN`, for which the efficacy in experiment [1] is 12.8%. In addition, the outcome in experiment [2], in experiment [3], in experiment [4], in experiment [5] and in experiment [6] was inactive.
For `Cc1c(N)c(=O)n(-c2ccccc2)n1C`, the efficacy in experiment [1] is -25.5%. In addition, the outcome in experiment [2], in experiment [3], in experiment [4], in experiment [5] and in experiment [6] was inactive.
`C=Cc1c(C)c2cc3[nH]c(cc4nc(cc5nc(cc1[nH]2)C(C)=C5CCC(=O)O)C(CCC(=O)O)=C4C)c(C)c3C=C`: in experiment [1], the efficacy was 15.1%. The result in experiment [2], in experiment [3], in experiment [4], in experiment [5] and in experiment [6] was inactive.
For `CCCCCCCCCCCCOCCOCCOCCOCCOCCOCCOCCOCCOCCO`, in experiment [1], the efficacy is -12.9%. Besides, the compound was classed as inactive in experiment [2], in experiment [3], in experiment [4], in experiment [5] and in experiment [6].
`CNC(=O)c1cnn(-c2nc(N)c3ncn([C@@H]4O[C@H](CO)[C@@H](O)[C@H]4O)c3n2)c1`: the efficacy in experiment [1] was 20.7%. Further, the outcome in experiment [2], in experiment [3], in experiment [4], in experiment [5] and in experiment [6] was inactive.
